About 83,000 compounds went through this panel and 20% of them were active in at least one assay; those are over-represented in the sample as a whole.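 96-well plates, one dose, 48 hours. Percent growth reported; active if below 10.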 Calls of active or inactive are those of the source.
How the values were obtained:
Assay in all cases: NCI-60 one-dose screen, 48 h (100 = growth as untreated, 0 = no growth, -100 = all killed)
Conditions in all cases: 10 µM
[1] = test system: NCI-H23 lung
[2] = test system: NCI-H226 lung
[3] = test system: NCI-H322M lung
[4] = test system: HOP-62 NSCLC
[5] = test system: NCI-H460 lung
[6] = test system: NCI-H522 lung
[7] = test system: A549/ATCC NSCLC
[8] = test system: 786-0 renal
[9] = test system: COLO 205 colon
[10] = test system: DU-145 prostate

Measured: growth

CN(C)c1ccc(Cc2ccc(N(C)C)cc2Cl)c(Cl)c1
inactive: [1] 97% | [2] 89.4% | [3] 99.3% | [4] 105% | [5] 98.4% | [6] 80.1% | [7] 96.5% | [8] 112% | [9] 108% | [10] 103%

Nc1c(C(=O)Nc2ccccc2)sc2nc3c(cc12)C(O)CCC3 (stereo not given)
inactive: [1] 37.1% | [2] 74% | [3] 46.1% | [4] 24.6% | [5] 11.8% | [7] 29.3% | [8] 57.6%
active: [6] 7.09% | [9] -8.22% | [10] 5.47%

O=C(Nc1ccc(CO)cc1)c1ccccc1Nc1ccnc(C(F)(F)F)c1
inactive: [1] 96.5% | [2] 105% | [3] 113% | [4] 95.4% | [5] 103% | [6] 93.7% | [7] 99.5% | [8] 102% | [9] 104% | [10] 106%

N#Cc1c(C#N)c(SSc2c(C#N)c(C#N)c(N)n2-c2ccccc2)n(-c2ccccc2)c1N
inactive: [1] 94.8% | [2] 101% | [3] 108% | [4] 109% | [5] 120% | [6] 67.3% | [7] 112% | [8] 101% | [9] 97.4% | [10] 115%

CN(C)c1ccc(-c2cc(-c3cccc(NS(C)(=O)=O)c3)nc(N)c2C#N)cc1
inactive: [1] 21.5% | [2] 39.6% | [3] 21.1% | [4] 44.1% | [7] 25.9% | [8] 31%
active: [5] 5.32% | [6] 7.63% | [9] -71.2% | [10] -25.5%

CC12O[C@H](C[C@@H](O)[C@H]1O)n1c3ccccc3c3c4c(c5c6ccccc6n2c5c31)C(=O)N(CCCN)C4=O
inactive: [1] 28.9% | [2] 27.4% | [3] 56.3% | [4] 25.3% | [5] 10.4% | [7] 31.5% | [8] 53.9% | [9] 12.9% | [10] 60.8%
active: [6] -2.33%

COc1cc(Nc2ncnc(Nc3ccc4c(n3)NC(=O)C(C)(C)O4)n2)cc(OC)c1OC
active: [2] -27.7% | [3] 4.97% | [6] -11.6% | [7] -23.1% | [8] 8.87% | [9] -2.65%
inactive: [1] 25.5% | [4] 13.6% | [5] 12.1% | [10] 18.8%

COc1cc2nc(Nc3cccc(NC(C)=O)c3)nc(N)c2cc1OC
inactive: [1] 135% | [2] 90.9% | [3] 120% | [4] 94.4% | [5] 110% | [6] 93.2% | [7] 105% | [8] 94.7% | [9] 109% | [10] 90.2%

COc1ccc(-c2nn(-c3cccc(NC(=O)c4ccc5c(c4)OCCO5)c3)cc2-c2ccncc2)cc1Cl
active: [5] 9.42% | [6] -32.2% | [9] -6.14%
inactive: [1] 45.9% | [2] 47.6% | [3] 54.4% | [4] 30.9% | [7] 18.7% | [8] 14.7% | [10] 39.8%

CC1=C(N2CCOCC2)C(N2CCOCC2)=C(C)C(=O)C1=O
inactive: [1] 103% | [2] 98.2% | [3] 114% | [4] 93.6% | [5] 104% | [6] 99.1% | [7] 102% | [8] 102% | [9] 103% | [10] 108%

CC1CC(=O)OC(C)C1 (stereo not given)
inactive: [1] 102% | [2] 93.1% | [3] 103% | [4] 92.2% | [5] 104% | [6] 103% | [7] 95.8% | [8] 101% | [9] 112% | [10] 111%

CCN(CC)CCN1CC(=O)Nc2cc(Cl)ccc21
inactive: [1] 101% | [2] 95.1% | [3] 104% | [4] 103% | [5] 104% | [6] 92.7% | [7] 102% | [8] 115% | [9] 102% | [10] 120%

CC(=O)O[C@]1(C)CC[C@H]2[C@H](CNCCc3ccc(Cl)cc3)C(=O)O[C@@H]2C2=C(C)C(=O)C[C@H]21
active: [6] -33.4%
inactive: [1] 102% | [2] 94.9% | [3] 91.9% | [4] 94% | [5] 106% | [7] 85.6% | [8] 96.6% | [9] 97% | [10] 89.4%

O=C1/C(=C\c2ccc(Cl)cc2)CN(C(=S)Nc2ccccc2)C/C1=C\c1ccc(Cl)cc1
active: [1] -52.8% | [2] -70.1% | [3] -20.7% | [4] -55.4% | [5] -70.8% | [6] -88.2% | [7] -21.4% | [8] -86% | [9] -86.1% | [10] -73.2%

FC(F)(F)c1ccc(-c2cnc(-n3cc(COCCN4CCCCC4)nn3)nc2NC2CCCCCC2)cc1
inactive: [1] 67.7% | [2] 78.7% | [3] 54.4% | [4] 52.4% | [7] 10.6% | [8] 51.1% | [10] 57.7%
active: [5] -68.3% | [6] -12.8% | [9] -93.4%

Cc1nc2ccc(CN(C)c3ccc(C(=O)N[C@@H](CCC(=O)O)C(=O)O)s3)cc2c(=O)[nH]1
inactive: [1] 54.9% | [2] 56.1% | [3] 85.9% | [4] 28.6% | [5] 29.1% | [6] 71.9% | [7] 60% | [8] 18.3% | [9] 58.5% | [10] 52.6%

CC(=O)c1nc2ccccc2n1CCN1CCN(C)CC1
inactive: [1] 46.2% | [2] 90.9% | [3] 31.9% | [4] 41% | [5] 13.1% | [7] 31.2% | [8] 78.6%
active: [6] 0.166% | [9] 2.73% | [10] -3.03%

O=C(Nc1ccncc1)C(=O)c1cn(S(=O)(=O)c2ccc(F)cc2)c2ccccc12
active: [6] 0.626%
inactive: [1] 36.8% | [2] 53.7% | [3] 84.9% | [4] 36.2% | [5] 74.7% | [7] 82.3% | [8] 43.9% | [9] 103% | [10] 32%

C#Cc1ccc(-n2c(/C=C/c3cc(OC)cc(OC)c3)nc3ncccc3c2=O)cc1
active: [6] 7.88%
inactive: [1] 89% | [2] 65.8% | [3] 72.5% | [4] 48.6% | [5] 94.6% | [7] 68.4% | [8] 81% | [9] 117% | [10] 93.2%

COc1ccc2c(c1)N(CCO)C1=C(C(=O)OC1)C2c1cc(OC)c(OC)c(OC)c1 (stereo not given)
active: [2] 2.05% | [5] 0.781% | [6] -36.1% | [9] -65.4% | [10] -30.8%
inactive: [1] 17.4% | [3] 17% | [4] 25.6% | [7] 13.1% | [8] 25.3%

Cc1ccc(C(=O)N2C/C(=C/c3ccc(F)cc3)C(=O)/C(=C/c3ccc(F)cc3)C2)cc1
inactive: [1] 97.6% | [2] 86.9% | [3] 90.6% | [4] 96.4% | [5] 101% | [6] 67.7% | [7] 94.5% | [8] 91.6% | [9] 111% | [10] 101%

COc1ccc(Nc2cc(C)nc(NCCCNc3ccnc4cc(Cl)ccc34)n2)cc1
inactive: [1] 63.2% | [2] 110% | [4] 18.7% | [10] 28%
active: [3] -3.79% | [5] -4.78% | [6] -74% | [7] -44.7% | [8] -97.7% | [9] -96.3%

NC1(C(=O)O)CSSC1
inactive: [1] 49.8% | [2] 60.5% | [3] 109% | [4] 35.9% | [5] 13.3% | [6] 121% | [7] 22.1% | [8] 107% | [9] 102% | [10] 78.8%

CCCCCCCCCCCCCC[n+]1ccc(C(N)=O)cc1
active: [2] -7.94% | [5] 0.582% | [6] -21.7% | [8] -12.1% | [9] -100%
inactive: [1] 16.7% | [3] 58.8% | [4] 10.5% | [7] 33.6% | [10] 22.8%

Cc1cccc(C)c1NC(=O)c1sc2nc3c(cc2c1N)C(=O)CCC3
inactive: [1] 65.6% | [2] 83% | [3] 46.4% | [4] 112% | [5] 25.4% | [6] 61.7% | [7] 35.6% | [8] 92.2% | [9] 15.2% | [10] 93.2%

COc1ccc(-c2cc(/C=C3\C(=O)Nc4ccc(Cl)cc43)[nH]n2)cc1OC
inactive: [1] 101% | [2] 85.5% | [3] 70.6% | [4] 97.7% | [5] 79.9% | [6] 89% | [7] 89.5% | [8] 102% | [9] 89.7% | [10] 76.4%

Cc1cc(Cl)nc(N(CCCNc2ccnc3cc(Cl)ccc23)Cc2cccs2)n1
inactive: [2] 41.1% | [3] 29.7% | [4] 23.1% | [7] 18.1% | [8] 17.4% | [10] 30.7%
active: [1] -12.9% | [5] 7.09% | [6] -0.273% | [9] -73.3%

C/C(N)=C(\C#N)C(=O)c1ccccc1
inactive: [1] 104% | [2] 98% | [3] 107% | [4] 105% | [5] 103% | [6] 96.6% | [7] 97.6% | [8] 106% | [9] 105% | [10] 110%

From PubChem BioAssay (NCI)
